From publication PMC5540273 (PLoS ONE, 2017)

Tests used:
Conditions in all cases: concentration: 1 μM, replicates: in singlicate; n = 1
[1] = tested on: PAK4
[2] = tested on: PAK6
[3] = tested on: PAK7
[4] = tested on: T1, PCTK1
T1 construct: gene CDK16

[5] = tested on: T2, PCTK2
T2 construct: gene CDK17

[6] = tested on: T3, PCTK3
T3 construct: gene CDK18

[7] = tested on: PDGFRA
[8] = tested on: PDGFRB
[9] = tested on: PDPK1
[10] = tested on: PFTAIRE2
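Also: KINOMEscan kinase panel screen.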

SMILES | %Inh [1] [%] | %Inh [2] [%] | %Inh [3] [%] | %Inh [4] [%] | %Inh [5] [%] | %Inh [6] [%] | %Inh [7] [%] | %Inh [8] [%] | %Inh [9] [%] | %Inh [10] [%]
CSc1ccc(-c2cc3ncnc(SCC(=O)O)c3s2)cc1 | 0 | 0 | 8 | 0 | 0 | 6 | 15 | 50 | 10 | 12
CNc1ncnc2[nH]ncc12 [SKF-18355] | 0 | 0 | 0 | 0 | 0 | 0 | 0 | 0 | 0 | 12
COC(=O)Nc1nc2cc(Oc3ccc(NC(=O)Nc4cc(F)ccc4F)cc3)ccc2[nH]1.Cl [GW701424] | 0 | 0 | 12 | 0 | 0 | 23 | 98.9 | 100 | 0 | 0
NS(=O)(=O)c1cccc(-c2ccc3ncc(N4CCOCC4)nc3c2)c1 [GSK1535721] | 5 | 0 | 26 | 0 | 18 | 0 | 21 | 21 | 0 | 5
Cc1c(Cn2c(C)nn3c(=O)cc(N4CCOC(C)C4)nc23)cccc1C(F)(F)F (centres unmarked) [GSK2344444] | 0 | 0 | 0 | 6 | 0 | 8 | 0 | 18 | 8 | 16
CN(C1=C(c2ccccc2)C(=O)NC1=O)c1ccccc1 [SB-334860] | 5 | 0 | 18 | 5 | 8 | 11 | 0 | 19 | 5 | 27
Fc1ccc(-c2ncn(CCCN3CCOCC3)c2-c2ccccn2)cc1 [SB-211742] | 0 | 8 | 0 | 0 | 2 | 0 | 0 | 0 | 0 | 20
Cn1ccc2ncnc(Oc3ccc(NC(=O)Nc4ccncc4)c(Cl)c3)c21 | 3 | 1 | 0 | 0 | 0 | 0 | 27 | 16 | 36 | 0
CC(=O)Nc1ccc(COc2ccc(Nc3ccnc4cc(-c5ccccn5)ccc34)cc2)cc1.Cl [GW440148] | 0 | 13 | 15 | 1 | 17 | 18 | 99.1 | 100 | 0 | 26
O=c1cc(N2CCOCC2)nc2n(Cc3cccc(C(F)(F)F)c3)ccn12 [GSK2297543] | 0 | 0 | 0 | 6 | 0 | 1 | 11 | 22 | 0 | 17
O=C1Cc2cc(Nc3nc(NCc4cccc(S(=O)(=O)C(F)(F)F)c4)ncc3C(F)(F)F)ccc2N1 | 100 | 0 | 0 | 19 | 0 | 1 | 0 | 16 | 0 | 0
CC(C)(C)n1cnc2c(N)ncnc21 [SKF-97359] | 21 | 0 | 6 | 0 | 0 | 0 | 0 | 0 | 0 | 8
NS(=O)(=O)c1cccc(-c2ccc3nccc(-c4cccc(S(N)(=O)=O)c4)c3c2)c1 [GW867253] | 0 | 0 | 6 | 0 | 0 | 0 | 0 | 1 | 0 | 19
Cc1nnc(-c2ccc3ncc(-c4ccc(S(C)=O)cc4)n3c2)o1 (centres unmarked) | 0 | 0 | 5 | 14 | 0 | 0 | 42 | 80 | 0 | 0
Cl.Oc1cccc(Nc2ccnc3cc(-c4ccncc4)ccc23)c1 [GW494601] | 0 | 0 | 14 | 0 | 0 | 18 | 98.5 | 99.5 | 0 | 2
CN(C(=O)c1ccc(-c2cc(-c3c[nH]nc3-c3ccccn3)ccn2)cc1)C1CCOCC1 [GW810083] | 28 | 0 | 16 | 0 | 0 | 0 | 4 | 0 | 0 | 29
O=c1cc(N2CCOCC2)nc2n(Cc3cccc(F)c3)ccn12 [GSK2297430] | 0 | 0 | 0 | 5 | 0 | 27 | 0 | 12 | 32 | 7
